# About 83,000 compounds went through this panel and 20% of them were active in at least one assay; those are over-represented in the sample as a whole.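 Compound tested at a single concentration for 48 hours in 96-well plates; a percent growth value below 10 was scored as active.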 A number with no mark means an inactive call.
# System: ACHN renal
# Test: NCI-60 one-dose screen, 48 h (100 = growth as untreated, 0 = no growth, -100 = all killed)
# Conditions: 10 µM
# Experimental: Growth inhibition of the ACHN human tumor cell line is measured as a screen for anti-cancer activity. Cells are grown in 96 well plates and exposed to the test compound for 48 hours. Compounds are tested at a single concentration, which is 10^-5 M for most compounds. The reported endpoint is percent growth (GI% or GIPRCNT), where numbers from 0 - 100% represent growth inhibition, and numbers from -100% - 0 represent cell death. For example, a value of 40 represents 60% growth inhibition. A value of 0 means no net growth occurred over the course of the experiment. A value of -40 indicates 40% of cells at the beginning of the experiment died by the end of the experiment. A value of -100 means all cells are dead at the end of the experiment.
# NCI-60 Human Tumor Cell Lines Screen was performed using the standard one-dose NCI protocol, which is described in more detail at https://dtp.cancer.gov/discovery_development/nci-60/default.htm.
# Compounds with GIPRCNT values below 10 were considered active. Activity score was based on GIPRCNT using the following formula: […]
# Score is 0 for GIPRCNT values of 100 or above, 50 for GIPRCNT values of 0, and 100 for GIPRCNT values of -100.
row,SMILES,growth [%]
1,CCC(C)(O)c1ccc(C)cc1 (stereo not given),108
2,Cc1ccc(C(=O)N/N=C/c2ccc3c(c2)OCO3)cc1,94.3
3,CCCCCCCCCCCCCCCCC1CC(=O)OC1=O (stereo not given),110
4,COc1ccccc1NC(=O)C1=C(C)NC(C)=C(C(=O)Nc2ccccc2OC)C1c1cccc([N+](=O)[O-])c1,54.6
5,CCOC(=O)Nc1cc2c(c(N)n1)N=C(c1ccccc1)CO2,49.9
6,Cc1ccc(/C=C2\SC(=S)N(c3ccc(F)cc3)C2=O)o1,48.6
7,COc1cc2cc(OC(C)=O)c3cc4c(cc3c2c(OC)c1OC)OCO4,101
8,O=[N+]([O-])c1cccc2nsnc12,105
9,CCOC(=O)CSc1c([N+](=O)[O-])ncn1C,101
10,CN(C)CCN(Cc1ccccc1)c1ccccc1,110
11,CC(=O)Nc1cccc(Cl)c1C,106
12,NC(C(=O)O)c1ccc([N+](=O)[O-])cc1 (stereo not given),98.1
13,Cc1ccc(C(=O)NC2c3ccccc3Oc3ccccc32)cc1,40
14,COCCCC/C(=N\OCCN)c1ccc(C(F)(F)F)cc1,98.6
15,CC(C)C1CCCCC1O (stereo not given),93.5
16,O=C(NCc1ccco1)Nc1c(Cl)cc(Cl)cc1Cl,97.2
17,CCOc1ccc(Br)cc1/C=N\N=C\c1cc(Br)ccc1OCC,104
18,O=c1cc2oc3cc(O)c(O)cc3c(-c3ccccc3O)c-2cc1O,24
19,CCOC(=O)c1[nH]c(C)c(C(C)=O)c1C,97
20,Cc1cc(C)cc(NCCC#N)c1,107

row,SMILES,growth [%]
1,COc1ccc(-c2cc(-c3cc(-c4ccc(OC)cc4)nc(N)n3)nc(N)n2)cc1,97.6
2,Cc1cc2nc(CC(=O)c3ccccc3)c(=O)[nH]c2cc1C,93.8
3,Oc1ccc(N=Nc2ccc(Br)cc2)c(O)c1,49.8
4,CC1=CC(=O)c2ccccc2C1=O,95.2
5,CC1(O)CCCCC1O (stereo not given),102
6,CC(=O)OCC1OC(OC2=C(CC=C(C)C)C(=O)c3ccccc3C2=O)C(OC(C)=O)C(OC(C)=O)C1OC(C)=O (stereo not given),12.8
7,COc1cc2nc3cc([N+](=O)[O-])ccc3c(Cl)c2cc1OC,91.9
8,CCC(O)CC(CC)CO (stereo not given),105
9,COc1cc2c3c(n(C)c(=O)c2cc1OC)-c1cc2c(cc1C3=O)OCO2,26.6
10,COc1ccc(-c2cc3c(nn2)-c2ccccc2C3=O)cc1,73.5
11,CCCC(C)OCC(=O)O (stereo not given),102
12,COC(=O)c1cccc(Br)c1,108
13,CC(=O)OCCC(C)CCC=C(C)C (stereo not given),104
14,NC(=S)CN1CCOCC1,103
15,Oc1ccc(Cc2ccccc2)c2cccnc12,11.5
16,CC(=O)c1cc2c(cc1F)C(C)(C)CCC2(C)C,91.9
17,CN(C)/N=C/c1ccccc1O,97.6
18,O=[N+]([O-])c1ccc(-c2noc(-c3cccs3)n2)cc1,60.2
19,CCN1C(=O)/C(=C/C=C/N(C)c2ccccc2)SC1=S,75.7
20,Oc1ccccc1-c1nnco1,83

# Source: PubChem BioAssay (NCI)
